Measurements as given in PubChem BioAssay (NCI).
Compounds without any hit were thinned out: in the full panel of roughly 83,000, 20% have a hit.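 Compound tested at a single concentration for 48 hours in 96-well plates; a percent growth value below 10 was scored as active.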 The source made the active and inactive calls.

Tested on: SK-MEL-5 melanoma
Test: NCI-60 one-dose screen, 48 h (100 = growth as untreated, 0 = no growth, -100 = all killed)
Conditions: 10 µM
Protocol: Growth inhibition of the SK-MEL-5 human tumor cell line is measured as a screen for anti-cancer activity. Cells are grown in 96 well plates and exposed to the test compound for 48 hours. Compounds are tested at a single concentration, which is 10^-5 M for most compounds. The reported endpoint is percent growth (GI% or GIPRCNT), where numbers from 0 - 100% represent growth inhibition, and numbers from -100% - 0 represent cell death. For example, a value of 40 represents 60% growth inhibition. A value of 0 means no net growth occurred over the course of the experiment. A value of -40 indicates 40% of cells at the beginning of the experiment died by the end of the experiment. A value of -100 means all cells are dead at the end of the experiment.
NCI-60 Human Tumor Cell Lines Screen was performed using the standard one-dose NCI protocol, which is described in more detail at https://dtp.cancer.gov/discovery_development/nci-60/default.htm.
Compounds with GIPRCNT values below 10 were considered active. Activity score was based on GIPRCNT using the following formula: […]
Score is 0 for GIPRCNT values of 100 or above, 50 for GIPRCNT values of 0, and 100 for GIPRCNT values of -100.

| SMILES | growth |
| --- | --- |
| COc1cc(C)ccc1Oc1nc(Nc2ccc(N3CCOCC3)cc2)ncc1NC(=O)Nc1cc(C(F)(F)F)cc(C(F)(F)F)c1 | 82.6% (inactive) |
| CC(=O)COc1ccc(Cl)cc1Cl | 99.8% (inactive) |
| CS(=O)(=O)c1nccc(-c2c(-c3cccc(OCc4ccc(F)cc4)c3)nc3sccn23)n1 | 5.39% (active) |
| CC(CN(C)C)Oc1ccc(OC(C)CN(C)C)c2c1C(=O)c1ccccc1C2=O (stereo not given) | 69.1% (inactive) |
| COc1ccc(C2CC(c3cccs3)=NN2c2ccc(S(N)(=O)=O)cc2)cc1 (stereo not given) | 60.8% (inactive) |
| CCOC(=O)c1cc(C(=O)c2ccc(OC)c(OC)c2)n2ccncc12 | 89.4% (inactive) |
| CC(=O)[C@H]1CC[C@]2(C)[C@@H]1CC[C@@H]1[C@@]3(C)CC(CCC#N)(CCC#N)C(=O)C(C)(C)[C@@H]3CC[C@]12C | 86.6% (inactive) |
| CCOC(=O)c1cc(C(=O)c2cc(OC)cc(OC)c2)n2ncc3ccccc3c12 | 18.7% (inactive) |
| CC(=O)Nc1ccc(CC[C@H]2CCC/C=C/[C@@H]3C[C@H](O)C[C@H]3[C@H](O)/C=C/C(=O)O2)cc1 | -88.6% (active) |
| CC(CN(C)C)Oc1ccccc1NC1=C(Cl)C(=O)C(Nc2ccccc2OC(C)CN(C)C)=C(Cl)C1=O (stereo not given) | -95.8% (active) |
| CS(=O)(=O)c1nccc(-c2c(-c3cccc(OCCc4ccccc4)c3)nc3sccn23)n1 | 78.3% (inactive) |
| COc1cc(-c2nn(-c3cccc(NC(=O)CCN4CCN(c5ccccc5)CC4)c3)cc2-c2ccncc2)ccc1Cl | 22% (inactive) |
| COc1ccc(/C(C#N)=C/c2cccc(OC)c2OC)cc1 | 73.1% (inactive) |
| NS(=O)(=O)c1ccc(Br)cc1 | 104% (inactive) |
| COC(=O)c1c[nH]c2cc(OC(C)C)c(OC(C)C)cc2c1=O | 98.3% (inactive) |
| Nc1nc(-c2cccnc2)nc2c1sc(=S)n2-c1ccccc1 | 98.6% (inactive) |
| NC(N)=N/N=C(\N=Nc1ccccc1)c1ccc(Cl)cc1 | 65.1% (inactive) |
| COc1ccc2nc(-c3ccc(Cl)cc3)cc(-c3nnc(SC/C(=N\O)c4ccccc4)n3-c3ccccc3)c2c1 | 79.1% (inactive) |
| Cc1c2c[n+](C(C)C)ccc2c(C)c2c1[nH]c1ccccc12 | -63.4% (active) |
| COc1cc2cc(Oc3ccc(NC(=O)Nc4cccc(C(F)(F)F)c4)cc3)c(C)nc2cc1OC | -86.1% (active) |

| SMILES | growth |
| --- | --- |
| O=C(/C=C/C=C/c1c(C2CC2)nc2ccccc2c1-c1ccc(F)cc1)c1cccs1 | -77.1% (active) |
| COc1cc(-c2nn(-c3cccc(NC(=O)CCNc4ccc(N5CCOCC5)cc4)c3)cc2-c2ccncc2)ccc1Cl | -40.5% (active) |
| CCOC(=O)N/N=C/c1ccc(OC)c(OC)c1 | 101% (inactive) |
| O=C1c2ccccc2C(=O)c2c1ccc(C(Br)Br)c2Cl | 74% (inactive) |
| O=C(CSc1nnc(-c2cccnc2SCc2ccccc2)o1)Nc1nc(Cl)cc(Cl)n1 | 101% (inactive) |
| CN(C)CCCSc1ccccc1NC1=C(Cl)C(=O)C(Nc2ccccc2SCCCN(C)C)=C(Cl)C1=O | 91.1% (inactive) |
| CN1CCc2c(sc3nc4n(-c5ccc(Cl)cc5)cnn4c(=O)c23)C1 | 109% (inactive) |
| Cn1c2ccccc2c2c3[nH][nH]c(=O)c3c3c4ccccc4[nH]c3c21 | -18.1% (active) |
| Cc1cc(NC(=O)c2ccc(C)c(Nc3nccc(-c4cccnc4)n3)c2)cc(-n2cnc(C)c2)c1 | 65.7% (inactive) |
| O=C(Nc1ccc(F)cc1)c1cc2ccccc2cc1O | 65.7% (inactive) |
| CCCCCCCCCCCC[n+]1c(C)cc(N)c2ccccc21 | -96.7% (active) |
| O=C(O)Cc1ccc(O)c(O)c1 | 94.1% (inactive) |
| CC(C)C1=C(O)C2=C(C(=O)C1=O)[C@@]1(C)CCCC(C)(C)[C@@H]1CC2 | 70.1% (inactive) |
| CC(=O)/C(=C/c1ccc(Br)cc1)C(=O)c1ccccc1 | 66.3% (inactive) |
| Clc1ccc2c(c1)C(N1CCNCC1)=Nc1ccccc1O2 | 10.4% (inactive) |
| CCCc1nc(C(C)(C)O)c(C(=O)O)n1Cc1ccc(-c2ccccc2-c2nn[nH]n2)cc1 | 110% (inactive) |
| CC[C@@H](C(=O)[C@H](C)[C@H](O)[C@@H](C)[C@H]1O[C@H]([C@@H](CC)C(=O)O)CC[C@H]1C)C1O[C@]2(C=C[C@@H](O)[C@]3(CC[C@@](C)([C@H]4CC[C@](O)(CC)[C@H](C)O4)O3)O2)[C@H](C)C[C@@H]1C (stereo not given in full) | -99.2% (active) |
| CC(=O)Nc1cc2c(cc1Cl)Cc1cc(Cl)ccc1-2 | 86.6% (inactive) |
| COc1cc2c(Nc3ccc(-c4ccc(N)cc4)cc3)ncnc2c(OC)c1OC | -25.1% (active) |
| CC1=CC2C(C(O)CC3(C)C2CC(C)C32OCOC23COCO3)C2(C)C/C(=C/O)C(=O)C=C12 (stereo not given) | 44.2% (inactive) |
